Source: PubChem BioAssay (Tox21)
Inconclusive results are not listed. The source made the active and inactive calls. Unless noted, calls follow the shape of the dose curve; as a rule, active = well fitted curve in the direction sought with a large enough effect in the repeat runs; inconclusive = weak or mixed curves; inactive = no such curve, though single readings can be large; an effect the other way counts as inactive or inconclusive.

How the values were obtained:
[1] = A CellTox Green Cytotoxicity Assay to monitor cytotoxicity in HepG2 cells - 8 hour (AID 1224890); also: nearly all actives have a fitted effect of over 45% in size
Procedure, shortened: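 Read-out is fluorescence of a cyanine dye excluded from live cells that stains DNA of dead HepG2 cells, with signal proportional to cytotoxicity. Plates were read at 0, 8, 16, 24, 32 and 40 h after compound addition.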

[2] = qHTS assay to identify small molecule antagonists of the estrogen receptor alpha (ER-alpha) signaling pathway using the BG1 cell line in the presence of 0.1 nM 17-beta-estradiol - cell viability counter screen (AID 1259241); also: nearly all actives have a fitted effect of over 40% in size
Procedure, shortened: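 VM7Luc4E2 cells (endogenous ER-alpha, 4×ERE-luciferase), hormone-starved 5 days in charcoal-stripped FBS, were treated with compounds plus 0.1 nM 17beta-estradiol for 22 hr at 37C; viability read in same wells as CellTiter-Fluor live-cell protease fluorescence.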

[3] = qHTS assay to identify small molecule antagonists of the androgen receptor (AR) signaling pathway using the MDA cell line in the presence of 0.5 nM R1881 - cell viability counter screen (AID 1259242); also: nearly all actives have a fitted effect of over 45% in size
Procedure, shortened: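 Counter screen for cytotoxicity run in the same wells as the AR antagonist reporter screen: MDA-kb2 cells were treated 16 hr with test compounds and 0.5 nM R1881, then live-cell protease activity was measured by fluorescence.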

[4] = qHTS assay to identify small molecule phospholipidosis (PLD) inducers (AID 1259344; active = well fitted curve in the direction sought with a large enough effect; an effect the other way counts as inactive or inconclusive)
Procedure, shortened: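 HepG2 cells grown on collagen I take up LipidTOX Red while exposed to compound for 24 h; after fixation they are imaged at 20x and pit metrics are extracted.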

[5] = qHTS assay to identify small molecule HDAC inhibitors (AID 1259364); also: top concentration of the series differs between compounds; nearly all actives have a fitted effect of over 45% in size
Procedure, shortened: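 Luminescence from a cell-permeant luminogenic class I/II HDAC substrate reports endogenous deacetylase activity in intact HCT-116 cells treated with compounds for 2 h.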

[6] = qHTS assay to identify small molecule HDAC inhibitors - cell viability counter screen (AID 1259365); also: series mostly up to about 92 µM; nearly all actives have a fitted effect of over 50% in size
Procedure, shortened: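 Wild-type HCT-116 cells were seeded at 1,500 per well, incubated overnight at 37 C, then exposed to compounds in DMSO for 2hr. Viability was read by CellTiter-Glo luminescence after 30min at room temperature.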

[7] = qHTS assay to identify small molecule agonists of the sonic hedgehog signaling (Shh) pathway - cell viability counter screen (AID 1259366); also: nearly all actives have a fitted effect of over 50% in size
Procedure, shortened: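 NIH/3T3-derived 3T3 Gli1-Luc cells (stable Gli1-responsive firefly luciferase reporter) were seeded, rested 4 hr at 37 C/5% CO2, then exposed to compounds in DMSO for 24 hr; viability was read by CellTiter-Fluor fluorescence in the same wells.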

[8] = qHTS assay to identify small molecule antagonists of the sonic hedgehog signaling (Shh) pathway - cell viability counter screen (AID 1259367); also: nearly all actives have a fitted effect of over 55% in size
Procedure, shortened: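 After a 4 hr settling period, 3T3 Gli1-Luc cells were treated with DMSO-dissolved chemicals and conditioned medium, kept 24 hr at 37C in 5% CO2, and assayed for viability by CellTiter-Fluor fluorescence following 1 hr reagent incubation.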

[9] = qHTS assay to identify small molecule antagonists of the sonic hedgehog signaling (Shh) pathway (AID 1259369; calls by dose curve; also: nearly all actives have a fitted effect of over 45% in size)
Procedure, shortened: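 3T3Gli1-Luc, conditioned-medium-stimulated, 24hr cpd, 37C/5% CO2; Gli1-driven firefly Luc luminescence after 30min RT with luciferase reagent. Cells plated 4hr before cpd.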

[10] = target: Estrogen receptor beta (Homo sapiens) (UniProt Q92731); assay: qHTS assay to identify small molecule agonists of the estrogen receptor beta (ER-beta) signaling pathway (AID 1259377; active = well fitted activation curve with a large enough effect in the signal ratio in the repeat runs, not every such curve was filed as active; the % refers to the signal ratio)
Procedure, shortened: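 ER-beta-UAS-bla HEK293T (GripTite) cells carrying a UAS-driven beta-lactamase reporter, in medium with 2% charcoal-stripped FBS, were exposed to compounds for 16 hr at 37C; LiveBLAzer B/G FRET substrate was then added and fluorescence read after 2 hours at room temperature.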

[11] = target: Estrogen receptor beta (Homo sapiens) (UniProt Q92731); assay: qHTS assay to identify small molecule antagonists of the estrogen receptor beta (ER-beta) signaling pathway (AID 1259378; active = well fitted inhibition curve with a large enough effect in the signal ratio in the repeat runs, not every such curve was filed as active; the % refers to the signal ratio; also: potency is read from the fitted curve at half-maximal effect)
Procedure, shortened: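 ER-beta-UAS-bla HEK293T (GripTite) cells in 2% charcoal-stripped FBS medium were preincubated 6 hr at 37C, dosed with compound, then stimulated with 1 nM E2 (final) for 16 hr; beta-lactamase reporter read by B/G FRET fluorescence after 2 hr substrate loading.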

[12] = qHTS assay to identify small molecule agonists of the androgen receptor (AR) signaling pathway in the presence of an antagonist - cell viability counter screen (AID 1259379);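 also: MDA-kb2 human breast cancer cells carrying an MMTV luciferase reporter; series mostly up to about 92 µM; nearly all actives have a fitted effect of over 25% in size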
Procedure, shortened: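 Cells: MDA-kb2 (MMTV-luc, AR and GR elements), 3,000/well, 5 hr settle. Added: nilutamide 3.0uM final, then compounds (15 conc.). Incubation: 16 hr, 37C, no CO2. Read-out: CellTiter-Fluor, 1 hr, fluorescence.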

[13] = qHTS assay to identify small molecule agonists of the estrogen receptor beta (ER-beta) signaling pathway - cell viability counter screen (AID 1259380); also: nearly all actives have a fitted effect of over 30% in size
Procedure, shortened: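 HEK293T ER-beta-UAS-bla; 2% CS-FBS; 6 hr pre-plate, 16 hr cpd at 37C/5% CO2; LiveBLAzer read first, then CellTiter-Glo 30 min RT, luminescence.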

[14] = qHTS assay to identify small molecule antagonists of the estrogen receptor beta (ER-beta) signaling pathway - cell viability counter screen (AID 1259382); also: series mostly up to about 92 µM; nearly all actives have a fitted effect of over 55% in size
Procedure, shortened: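 Cells: ER-beta-UAS-bla HEK293T, 2,000/well, 2% CS-FBS, 6 hr settle. Cpd + E2 (1nM final), 16 hr, 37C/5% CO2. Bla FRET substrate 2 hr RT, then CellTiter-Glo 30 min RT, luminescence.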

[15] = qHTS assay to identify small molecule agonists or antagonists of the thyroid stimulating hormone receptor (TSHR) signaling pathway - wild type cell line counter screen (AID 1259384; calls by dose curve)
Procedure, shortened: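 Wild-type HEK293 cells were plated 18 h at 37 C/5% CO2, pin-dosed with compound plus Ro20-1724 medium, held 30 min at room temperature, then given cAMP-d2 and anti-cAMP-cryptate; fluorescence was read after 1 h. Fifteen concentrations, triplicate.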

[16] = qHTS assay to identify small molecule agonists of the sonic hedgehog signaling (Shh) pathway (AID 1259368; calls by dose curve; also: series mostly up to about 92 µM; nearly all actives have a fitted effect of over 15% in size)
Procedure, shortened: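 3T3Gli1-Luc (NIH/3T3 clone, stable Gli1-Luc); 4 hr pre-incubation, then cpd in DMSO 24 hr, 37 C/5% CO2; luciferase reagent 30 min RT; luminescence.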
% is scaled to controls: 0 for no effect and ±100 for the full control effect.

Sequence of Estrogen receptor beta (Homo sapiens) (Q92731 whole entry, looked up): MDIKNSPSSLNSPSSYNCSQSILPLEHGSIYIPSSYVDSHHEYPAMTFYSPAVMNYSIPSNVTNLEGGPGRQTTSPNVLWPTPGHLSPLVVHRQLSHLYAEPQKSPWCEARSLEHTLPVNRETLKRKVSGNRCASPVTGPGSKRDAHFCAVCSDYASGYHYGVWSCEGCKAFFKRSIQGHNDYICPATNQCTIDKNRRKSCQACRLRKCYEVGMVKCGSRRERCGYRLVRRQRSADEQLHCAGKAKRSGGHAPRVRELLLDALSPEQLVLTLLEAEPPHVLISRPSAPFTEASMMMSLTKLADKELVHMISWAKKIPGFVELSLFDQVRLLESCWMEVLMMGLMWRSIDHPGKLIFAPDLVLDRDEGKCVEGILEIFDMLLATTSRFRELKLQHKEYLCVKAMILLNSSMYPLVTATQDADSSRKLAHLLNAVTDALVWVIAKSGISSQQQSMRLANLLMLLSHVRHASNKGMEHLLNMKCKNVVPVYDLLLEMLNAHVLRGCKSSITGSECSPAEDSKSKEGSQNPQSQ

CCOc1ccc(NS(=O)(=O)c2ccc(N)cc2)nn1
inactive: Potency [1] | Potency [2] | outcome [3] | outcome [4] | Potency [5] | outcome [6] | Potency [7] | Potency [8] | Potency [9] | outcome [10] | Potency [11] | Potency [12] | Potency [13] | outcome [14] | outcome [15]

CCc1nnc(NS(=O)(=O)c2ccc(N)cc2)s1
inactive: Potency [1] | Potency [2] | outcome [3] | outcome [4] | Potency [5] | outcome [6] | Potency [9] | outcome [10] | Potency [11] | Potency [12] | Potency [13] | outcome [14] | outcome [15]

O=C(O)CN(CCN(CC(=O)O)CC(=O)O)CCN(CC(=O)O)CC(=O)O
inactive: cytotoxicity increase [1] 26.9% [at 15.8 µM] | activity change, negative = cytotoxicity [2] -1.86% [at 19 µM] | viability change, negative = cytotoxic [3] 3.41% [at 19 µM] | outcome [4] | activity change, negative = inhibition [5] 3.25% [at 19 µM] | activity change, negative = cytotoxicity [6] 3.61% [at 19 µM] | viability change, negative = cytotoxic [7] -18.4% [at 19 µM] | viability change, negative = cytotoxic [8] -7.04% [at 19 µM] | activity change [16] 0.166% [at 18.9 µM, stronger effect = higher value] | activity change, negative = inhibition [9] -28.7% [at 19 µM] | activation [10] -4.18% [at 19 µM] | activity change, negative = cytotoxicity [12] -0.118% [at 19 µM]
active: Potency [11] 5.8 µM
